According to PubChem BioAssay (NCATS):
Inconclusive results are not listed. The source made the active and inactive calls. Calls follow the shape of the dose curve; as a rule, active = well fitted curve in the direction sought with a large enough effect; inconclusive = small, poorly fitted or top-dose-only effect, or another doubt; inactive = no such curve, though single readings can be large; an effect the other way counts as inactive or inconclusive. Where a SMILES comes first, the peptide text is derived from it.

Assays:
NIH3T3 [1] = assay: Cytotoxic Profiling of Annotated Libraries Using Quantitative High-Throughput Screening (AID 1296008); details: Five cell lines viability, CellTiter-Glo ATP luminescence, 48-72 h; max response: stronger effect = lower value; also: nearly all actives have a fitted effect of over 60% in size
In short: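 Cytotoxicity was measured as CellTiter-Glo ATP luminescence, read after 10 min at room temperature. Compound treatment of the cells lasted 48 or 72 hr at 37 degrees Celsius in a qHTS format.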

MCC-13 = assay: qHTS assay to identify novel small-molecules to repurpose for Merkel cell carcinoma treatment (AID 1296009); details: MCC and control cell lines, CellTiter-Glo viability, 72 h; series mostly up to 46 µM; also: nearly all actives have a fitted effect of over 60% in size
In short: (§1)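 Cell viability measured by CellTiter-Glo following 72 hr compound treatment at 37 degree celsius, with NPC and MIPE libraries tested in 8- and 11-point concentration series.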

MCC-26 = assay: as above; details: MCC and control cell lines, CellTiter-Glo viability, 72 h; series mostly up to 46 µM
In short: as §1

MKL-1 = assay: as above; details: MCC and control cell lines, CellTiter-Glo viability, 72 h; series mostly up to 46 µM
In short: as §1

MKL-2 = assay: as above; details: MCC and control cell lines, CellTiter-Glo viability, 72 h; series mostly up to 46 µM
In short: as §1

UISO = assay: as above; details: MCC and control cell lines, CellTiter-Glo viability, 72 h; series mostly up to 46 µM
In short: as §1

WaGa = assay: as above; details: MCC and control cell lines, CellTiter-Glo viability, 72 h; series mostly up to 46 µM
In short: as §1

C33A = assay: Primary qHTS to identify gynecologic anti-cancer compounds using libraries of approved drugs and bioactive compounds (AID 1345084); details: Gynecologic cancer cell panel viability, ATPlite luminescence, 48 h; series mostly up to 57.5 µM; also: nearly all actives have a fitted effect of over 55% in size
In short: (§2)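 Measured: luminescence after ATPlite addition (15 min, RT). Exposure: 48 h, 37 C, 5% CO2.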

CAOV3 = assay: as above; details: Gynecologic cancer cell panel viability, ATPlite luminescence, 48 h; series mostly up to 57.5 µM
In short: as §2

CASKI = assay: as above; details: Gynecologic cancer cell panel viability, ATPlite luminescence, 48 h; series mostly up to 57.5 µM
In short: as §2

Es-2 = assay: as above; details: Gynecologic cancer cell panel viability, ATPlite luminescence, 48 h; series mostly up to 57.5 µM
In short: as §2

HeLa = assay: as above; details: Gynecologic cancer cell panel viability, ATPlite luminescence, 48 h; series mostly up to 57.5 µM
In short: as §2

Hek293T = assay: as above; details: Gynecologic cancer cell panel viability, ATPlite luminescence, 48 h, control line for the selectivity index; series mostly up to 57.5 µM
In short: as §2

JEG-3 = assay: as above; details: Gynecologic cancer cell panel viability, ATPlite luminescence, 48 h; series mostly up to 57.5 µM
In short: as §2

OV90 = assay: as above; details: Gynecologic cancer cell panel viability, ATPlite luminescence, 48 h; series mostly up to 57.5 µM
In short: as §2

PA-1 = assay: as above; details: Gynecologic cancer cell panel viability, ATPlite luminescence, 48 h; series mostly up to 57.5 µM
In short: as §2

SKOV3 = assay: as above; details: Gynecologic cancer cell panel viability, ATPlite luminescence, 48 h; series mostly up to 57.5 µM
In short: as §2

NIH3T3 [2] = assay: qHTS assay to identify novel small-molecules to repurpose for Merkel cell carcinoma treatment (AID 1296009); details: MCC and control cell lines, CellTiter-Glo viability, 72 h; at 44.8 µM (top of the series) unless noted; also: nearly all actives have a fitted effect of over 60% in size
In short: as §1
% is scaled to controls: 0 for no effect and ±100 for the full control effect.

CC(=O)N[C@@H](CO)C(=O)N[C@@H](CC(=O)O)C(=O)N[C@@H](CCCCN)C(=O)N1CCC[C@H]1C(=O)O (Ac-SDKP-OH)
inactive: max response (NIH3T3 [1]) -0.894% | Potency (MCC-13) | Potency (MCC-26) | Potency (MKL-1) | Potency (MKL-2) | Potency (UISO) | Potency (WaGa) | Potency (C33A) | Potency (CAOV3) | Potency (CASKI) | Potency (Es-2) | Potency (HeLa) | Potency (Hek293T) | Potency (JEG-3) | Potency (OV90) | Potency (PA-1) | Potency (SKOV3)

COC(=O)c1c(Cl)c(Cl)c(C(=O)OC)c(Cl)c1Cl
inactive: max response (NIH3T3 [1]) -9.58% | Potency (MCC-13) | Potency (MCC-26) | Potency (MKL-1) | Potency (MKL-2) | Potency (UISO) | Potency (WaGa) | Potency (C33A) | Potency (CAOV3) | Potency (CASKI) | Potency (Es-2) | Potency (HeLa) | Potency (Hek293T) | Potency (JEG-3) | Potency (OV90) | Potency (PA-1)

CC(=O)O[C@H]1CC[C@@]2(C)C(=CC[C@@H]3[C@@H]2CC[C@]2(C)C(C(C)=O)=CC[C@@H]32)C1
inactive: max response (NIH3T3 [1]) -1.15% | Potency (MCC-13) | Potency (MCC-26) | Potency (MKL-1) | Potency (MKL-2) | Potency (UISO) | Potency (WaGa) | Potency (C33A) | Potency (CAOV3) | Potency (CASKI) | Potency (Es-2) | Potency (HeLa) | Potency (Hek293T) | Potency (JEG-3) | Potency (OV90) | Potency (PA-1) | Potency (SKOV3)

CCOC(=O)c1ccc(OCCN2C[C@H](O)[C@@H](O)[C@H](O)[C@H]2CO)cc1
inactive: max response (NIH3T3 [1]) -0.529% | Potency (MCC-13) | Potency (MCC-26) | Potency (MKL-1) | Potency (MKL-2) | Potency (UISO) | Potency (WaGa) | Potency (C33A) | Potency (CAOV3) | Potency (CASKI) | Potency (Es-2) | Potency (HeLa) | Potency (Hek293T) | Potency (JEG-3) | Potency (OV90) | Potency (PA-1) | Potency (SKOV3)

Cc1c(C)c2c(c(C)c1OC(=O)CCC(=O)OCCO)CC[C@@](C)(CCC[C@H](C)CCC[C@H](C)CCCC(C)C)O2
inactive: max response (NIH3T3 [1]) -19.3% | Potency (MCC-13) | Potency (MCC-26) | Potency (MKL-1) | Potency (MKL-2) | Potency (UISO) | Potency (WaGa)

N[C@@H](Cc1cc(I)c(O)c(I)c1)C(=O)O
inactive: max response (NIH3T3 [1]) -12.4% | Potency (MCC-13) | Potency (MCC-26) | Potency (MKL-1) | Potency (MKL-2) | Potency (UISO) | Potency (WaGa) | Potency (C33A) | Potency (CAOV3) | Potency (CASKI) | Potency (Es-2) | Potency (HeLa) | Potency (Hek293T) | Potency (JEG-3) | Potency (OV90) | Potency (PA-1) | Potency (SKOV3)

O=C(CCCl)NCCc1ccccc1
inactive: max response (NIH3T3 [1]) -1.58% | Potency (MCC-13) | Potency (MCC-26) | Potency (MKL-1) | Potency (MKL-2) | Potency (UISO) | Potency (WaGa) | Potency (C33A) | Potency (CAOV3) | Potency (CASKI) | Potency (Es-2) | Potency (HeLa) | Potency (Hek293T) | Potency (JEG-3) | Potency (OV90) | Potency (PA-1)

C[C@H]1NCc2cc(-c3ccc4c(=O)c(C(=O)O)cn(C5CC5)c4c3OC(F)F)ccc21
inactive: max response (NIH3T3 [1]) 3.52% | Potency (MCC-13) | Potency (MCC-26) | Potency (MKL-1) | Potency (MKL-2) | Potency (UISO) | Potency (WaGa) | Potency (C33A) | Potency (CAOV3) | Potency (CASKI) | Potency (Es-2) | Potency (HeLa) | Potency (Hek293T) | Potency (JEG-3) | Potency (OV90) | Potency (PA-1)

NC(=O)NS(=O)(=O)c1ccc(Cl)cc1
inactive: max response (NIH3T3 [1]) -2.72% | Potency (MCC-13) | Potency (MCC-26) | Potency (MKL-1) | Potency (MKL-2) | Potency (UISO) | Potency (WaGa) | Potency (C33A) | Potency (CAOV3) | Potency (CASKI) | Potency (Es-2) | Potency (HeLa) | Potency (Hek293T) | Potency (JEG-3) | Potency (OV90) | Potency (PA-1)

CCOC(=O)C(=O)c1csc(NC=O)n1
inactive: max response (NIH3T3 [1]) 0.793% | Potency (MCC-13) | Potency (MCC-26) | Potency (MKL-1) | Potency (MKL-2) | Potency (UISO) | Potency (WaGa) | Potency (C33A) | Potency (CAOV3) | Potency (CASKI) | Potency (Es-2) | Potency (HeLa) | Potency (Hek293T) | Potency (JEG-3) | Potency (OV90) | Potency (PA-1) | Potency (SKOV3)

O=C(O)Cc1ccccc1Oc1ccc(Cl)cc1Cl
inactive: max response (NIH3T3 [1]) -11.6% | Potency (MCC-13) | Potency (MCC-26) | Potency (MKL-1) | Potency (MKL-2) | Potency (UISO) | Potency (WaGa) | Potency (C33A) | Potency (CAOV3) | Potency (CASKI) | Potency (Es-2) | Potency (HeLa) | Potency (Hek293T) | Potency (JEG-3) | Potency (OV90) | Potency (PA-1) | Potency (SKOV3)

CO[C@]1(NC(=O)CSC(F)F)C(=O)N2C(C(=O)O)=C(CSc3nnnn3CCO)CO[C@H]21
inactive: max response (NIH3T3 [1]) 1.66% | Potency (MCC-13) | Potency (MCC-26) | Potency (MKL-1) | Potency (MKL-2) | Potency (UISO) | Potency (WaGa) | Potency (C33A) | Potency (CAOV3) | Potency (CASKI) | Potency (Es-2) | Potency (HeLa) | Potency (Hek293T) | Potency (JEG-3) | Potency (OV90) | Potency (PA-1) | Potency (SKOV3)

CC(C)(C)C(O)/C=C/c1ccc2c(c1)OCO2 (stereo not drawn)
inactive: max response (NIH3T3 [1]) -4.85% | Potency (MCC-13) | Potency (MCC-26) | Potency (MKL-1) | Potency (MKL-2) | Potency (UISO) | Potency (WaGa) | Potency (C33A) | Potency (CAOV3) | Potency (CASKI) | Potency (Es-2) | Potency (HeLa) | Potency (Hek293T) | Potency (JEG-3) | Potency (OV90) | Potency (PA-1) | Potency (SKOV3)

OCCOCCN1CCN(C(c2ccccc2)c2ccc(Cl)cc2)CC1 (stereo not drawn)
inactive: outcome (NIH3T3 [1]) | Potency (MCC-13) | Potency (MCC-26) | Potency (MKL-1) | Potency (MKL-2) | outcome (NIH3T3 [2]) | Potency (UISO) | Potency (C33A) | Potency (CAOV3) | Potency (CASKI) | Potency (Es-2) | Potency (HeLa) | Potency (Hek293T) | Potency (JEG-3) | Potency (PA-1) | Potency (SKOV3)
